# Data published in PubChem BioAssay.
# For some assays here: Results with a measured potency or affinity are listed apart. Calls of active or inactive are those of the source. Unless noted, the rule behind the calls is not given here.
# Columns and labels:
# [1] = antimalarial activity against Dd2 strain (AID 2302;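 active = growth inhibition above 50% at the single 2 µM test dose, taken to imply half-maximal potency below 2 µM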;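 note: 0% = DMSO untreated growth and 100% = chloroquine plus artemisinin killed control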); details: P. falciparum Dd2 in RBCs, LDH growth readout, 72 h; at 2 µM; hits give high values
# [2] = HepG2 cytotoxicity, primary screen, cytotoxicity control for P. falciparum antimalarial project, cell-based, ATP luminescence (AID 2303;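 active = inhibition above 50%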;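 note: 0% = DMSO wells and 100% = digitonin-killed cells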); details: HepG2 viability, 24-48 h, at 10 µM, hits give high values
# [3] = molecular target: L-lactate dehydrogenase (Plasmodium falciparum (isolate CDC / Honduras)) (UniProt Q27743); assay: PfLDH activity inhibition – cell lysate, 3D7 strain, counter-screen for P. falciparum growth inhibition project (AID 2304);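 note: 0% = vehicle and 100% = reference inhibitor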; details: P. falciparum 3D7 crude extract, LDH APAD/NBT absorbance; at 2 µM; hits give high values
# L-lactate dehydrogenase (Plasmodium falciparum (isolate CDC / Honduras)), sequence (Q27743 whole entry, looked up): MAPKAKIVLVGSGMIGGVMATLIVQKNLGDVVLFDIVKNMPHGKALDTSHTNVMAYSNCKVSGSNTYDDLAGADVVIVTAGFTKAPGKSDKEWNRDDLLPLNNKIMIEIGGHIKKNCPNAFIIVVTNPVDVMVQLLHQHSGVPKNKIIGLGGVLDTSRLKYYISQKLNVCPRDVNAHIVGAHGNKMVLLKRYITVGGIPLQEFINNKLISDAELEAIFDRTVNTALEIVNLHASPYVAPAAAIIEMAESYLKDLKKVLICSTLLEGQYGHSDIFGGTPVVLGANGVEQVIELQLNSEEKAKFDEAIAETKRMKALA
# [4] = inhibition of 3D7 malaria parasite growth – strain 3D7 (AID 2306);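 note: 0% = DMSO wells and 100% = chloroquine plus artemisinin control wells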; details: P. falciparum 3D7 erythrocytic growth, LDH absorbance, 72 h; at 2 µM; hits give high values
# [5] = molecular target: Calcium-dependent protein kinase 1 (Plasmodium falciparum (isolate 3D7)) (UniProt P62344); assay: PfCDPK1 kinase inhibitors, biochemical, TCAMS library (AID 1159585; cut-off not given, nearly all actives have IC50 up to about 0.98 µM;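 note: inhibitors leave more ATP so luminescence rises with inhibition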); details: recombinant PfCDPK1, Kinase-Glo ATP depletion luminescence
# Calcium-dependent protein kinase 1 (Plasmodium falciparum (isolate 3D7)), sequence (P62344 whole entry, looked up): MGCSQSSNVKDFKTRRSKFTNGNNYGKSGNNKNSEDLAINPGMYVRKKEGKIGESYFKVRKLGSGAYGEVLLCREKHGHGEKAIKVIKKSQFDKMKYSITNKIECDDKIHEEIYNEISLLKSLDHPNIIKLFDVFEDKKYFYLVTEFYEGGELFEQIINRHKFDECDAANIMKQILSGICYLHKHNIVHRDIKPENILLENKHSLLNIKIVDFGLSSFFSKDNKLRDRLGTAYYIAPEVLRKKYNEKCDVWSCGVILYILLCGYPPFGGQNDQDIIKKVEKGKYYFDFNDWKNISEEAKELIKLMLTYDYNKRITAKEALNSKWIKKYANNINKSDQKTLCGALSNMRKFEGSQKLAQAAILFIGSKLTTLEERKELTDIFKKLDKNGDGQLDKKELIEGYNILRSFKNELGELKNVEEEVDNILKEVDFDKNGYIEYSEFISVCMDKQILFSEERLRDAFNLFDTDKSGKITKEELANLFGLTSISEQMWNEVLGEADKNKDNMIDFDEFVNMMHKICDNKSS
# [6] = molecular target: Plasmodium falciparum protein kinase 6 (PK6, PF3D7_1337100) (UniProt Q8IDW1); assay: PfPK6 kinase inhibitors, biochemical, TCAMS library (AID 1159586); details: recombinant PfPK6, Kinase-Glo ATP depletion luminescence
# Plasmodium falciparum protein kinase 6 (PK6, PF3D7_1337100), sequence (Q8IDW1 1-305): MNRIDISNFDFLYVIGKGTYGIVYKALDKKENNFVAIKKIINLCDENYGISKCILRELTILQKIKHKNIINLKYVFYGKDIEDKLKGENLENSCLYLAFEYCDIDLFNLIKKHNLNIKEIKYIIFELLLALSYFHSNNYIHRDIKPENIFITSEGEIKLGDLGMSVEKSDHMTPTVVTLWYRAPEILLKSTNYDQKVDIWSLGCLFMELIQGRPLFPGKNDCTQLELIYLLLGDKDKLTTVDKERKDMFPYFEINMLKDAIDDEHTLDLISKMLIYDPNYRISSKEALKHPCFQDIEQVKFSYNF
# [7] = molecular target: Protein kinase 7 (PK7), Plasmodium falciparum 3D7 (PF3D7_0213400) (UniProt Q7YTF7); assay: inhibition of Plasmodium PK7 catalytic activity – biochemical, TCAMS antimalarial set, Kinase-Glo luminescence (AID 1159587); details: recombinant PfPK7, Kinase-Glo ATP depletion luminescence
# Protein kinase 7 (PK7), Plasmodium falciparum 3D7 (PF3D7_0213400), sequence (Q7YTF7 1-343): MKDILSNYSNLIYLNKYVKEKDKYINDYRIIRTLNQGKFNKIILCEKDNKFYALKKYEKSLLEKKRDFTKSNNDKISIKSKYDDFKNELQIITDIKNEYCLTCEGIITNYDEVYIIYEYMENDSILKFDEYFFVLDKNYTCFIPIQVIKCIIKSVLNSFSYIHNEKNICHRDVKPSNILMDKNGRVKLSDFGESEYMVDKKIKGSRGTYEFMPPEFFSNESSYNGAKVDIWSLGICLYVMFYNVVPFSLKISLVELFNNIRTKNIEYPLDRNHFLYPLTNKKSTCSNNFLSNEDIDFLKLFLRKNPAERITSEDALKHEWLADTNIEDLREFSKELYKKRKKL
# [8] = molecular target: Calcium-dependent protein kinase 4 (Plasmodium falciparum (isolate 3D7)) (UniProt Q8IBS5); assay: PfCDPK4 kinase inhibitors, biochemical, TCAMS library (AID 1159588; cut-off not given, nearly all actives have IC50 up to about 0.91 µM); details: recombinant PfCDPK4, Kinase-Glo ATP depletion luminescence
# Calcium-dependent protein kinase 4 (Plasmodium falciparum (isolate 3D7)), sequence (Q8IBS5 whole entry, looked up): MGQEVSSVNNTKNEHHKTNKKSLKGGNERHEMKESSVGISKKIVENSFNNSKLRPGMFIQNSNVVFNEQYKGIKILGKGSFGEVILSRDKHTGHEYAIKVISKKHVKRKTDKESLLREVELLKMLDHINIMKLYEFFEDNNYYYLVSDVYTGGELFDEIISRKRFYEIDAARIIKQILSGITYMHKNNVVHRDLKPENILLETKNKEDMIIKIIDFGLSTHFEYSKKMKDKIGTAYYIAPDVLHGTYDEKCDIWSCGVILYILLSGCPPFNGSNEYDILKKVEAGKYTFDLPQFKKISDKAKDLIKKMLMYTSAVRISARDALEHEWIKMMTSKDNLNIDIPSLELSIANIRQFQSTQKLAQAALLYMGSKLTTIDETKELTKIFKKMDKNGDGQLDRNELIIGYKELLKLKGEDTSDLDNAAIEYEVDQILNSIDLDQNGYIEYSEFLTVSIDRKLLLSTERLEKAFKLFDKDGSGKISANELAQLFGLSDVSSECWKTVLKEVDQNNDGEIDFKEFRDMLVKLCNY
SMILES,growth inhibition [1],inhibition [2],inhibition [3],growth inhibition [4],outcome [5],outcome [6],outcome [7],outcome [8]
CC(C)Oc1cc2c(cc1NS(=O)(=O)c1ccc(-c3cccs3)cc1)CCN(C)CC2,9% (inactive),9% (inactive),-4% (inactive),88% (active),inactive,inactive,inactive,inactive
CC1(C)N=C(N)N=C(N)N1OCCCOc1cc(Cl)ccc1Cl,96% (active),64% (active),-1% (inactive),96% (active),inactive,inactive,inactive,inactive
Cc1cc(N[C@@H](Cc2ccccc2)C(=O)NCc2cccc(F)c2)nc(NCCCOC(C)C)n1,94% (active),10% (inactive),-2% (inactive),101% (active),inactive,inactive,inactive,inactive
Cc1c(NCCCNCc2cc(Cl)cc(Cl)c2Cl)[nH]c2ccccc2c1=O,86% (active),35% (inactive),-2% (inactive),101% (active),inactive,inactive,inactive,inactive
CC1(C)CN(CCC2CCC(NC(=O)/C=C/c3ccccc3F)CC2)Cc2ccc(C#N)cc21 (stereo unspecified),82% (active),-1% (inactive),-3% (inactive),89% (active),inactive,inactive,inactive,inactive
O=C(Nc1cccc(-c2ccc(-c3nc4ccc(C(F)(F)F)cc4[nH]3)cc2)c1)c1cnc[nH]1,21% (inactive),16% (inactive),-3% (inactive),91% (active),inactive,inactive,inactive,inactive
CCC[C@@H]([C@@H](CC1CCCCC1)C(=O)N[C@H](C(=O)Nc1nccs1)[C@@H](C)OCc1ccccc1)N(O)C=O,99% (active),51% (active),-3% (inactive),100% (active),inactive,inactive,inactive,inactive
CN(CCC1CCN(C(=O)/C=C/c2ccc(Cl)c(Cl)c2)CC1)C1CCC(c2c[nH]c3ccccc23)CC1 (stereo unspecified),9% (inactive),57% (active),-5% (inactive),87% (active),inactive,inactive,inactive,inactive
CN1CCN(CC2(Nc3nccc(NCc4ccc(Cl)cc4Cl)n3)CCCCC2)CC1,58% (active),98% (active),0% (inactive),98% (active),inactive,inactive,inactive,inactive
CC(C)Cn1cc(C2CCN(CCN3CCC(CNC(=O)c4ccc(-c5ccc(C(F)(F)F)cc5)cc4)CC3)CC2)c2ccccc21,87% (active),100% (active),0% (inactive),101% (active),inactive,inactive,inactive,inactive
Cc1cc(C(F)(F)F)n2nc(C3CCN(Cc4cc(C)c(O)c(C)c4)C3)cc2n1 (stereo unspecified),99% (active),34% (inactive),0% (inactive),98% (active),inactive,inactive,inactive,inactive
CCn1c2ccccc2c2cc(Cc3cnc(N)nc3N)ccc21,-2% (inactive),28% (inactive),5% (inactive),94% (active),inactive,inactive,inactive,inactive
N/C(=N\c1ncccn1)Nc1cccc(Cc2ccccc2)n1,34% (inactive),51% (active),-2% (inactive),90% (active),inactive,inactive,inactive,inactive
COC(=O)c1cccc(CNCc2cccc(-c3cccc(-c4nc5ccc(C(F)(F)F)cc5[nH]4)c3)c2)c1,69% (active),7% (inactive),6% (inactive),102% (active),inactive,inactive,inactive,inactive
Cc1cc(N[C@@H](Cc2ccccc2)C(=O)Nc2ccccc2)nc(NCCN2CCCC2)n1,-5% (inactive),8% (inactive),0% (inactive),94% (active),inactive,inactive,inactive,inactive
CC1CCC2(CC1)N=C(N)N=C(N)N2OCCCCCCCCO (stereo unspecified),87% (active),2% (inactive),-4% (inactive),96% (active),inactive,inactive,inactive,inactive
CCCC(CC)n1ccc2c3c(N)nc(N)nc3ccc21 (stereo unspecified),97% (active),67% (active),0% (inactive),94% (active),inactive,inactive,inactive,inactive
CCc1ccc(C(=O)Nc2cccc(CN3CCCN(Cc4ccc(O)cc4)CC3)c2)cc1,74% (active),11% (inactive),-1% (inactive),101% (active),inactive,inactive,inactive,inactive
O=c1cc(NCCNCc2cccc(-c3ccccc3)c2)[nH]c2ccccc12,68% (active),-2% (inactive),-6% (inactive),93% (active),inactive,inactive,inactive,inactive

SMILES,growth inhibition [1],inhibition [2],inhibition [3],growth inhibition [4],outcome [5],outcome [6],outcome [7],outcome [8]
CC(C)(C)c1ccc(NC(=O)c2ccc(CN3CCCN(Cc4cccc(C#N)c4)CC3)cc2)cc1,12% (inactive),54% (active),-5% (inactive),99% (active),inactive,inactive,inactive,inactive
O=C(CN(c1cccc(C(F)(F)F)c1)S(=O)(=O)c1ccc(Cl)cc1)NCCC(c1ccccc1)c1ccccc1,50% (active),14% (inactive),-2% (inactive),94% (active),inactive,inactive,inactive,inactive
CC(C)(C)c1ccc(S(=O)(=O)Nc2ccccc2N2CCOCC2)cc1,60% (active),11% (inactive),1% (inactive),90% (active),inactive,inactive,inactive,inactive
O=C(NCCCCN1CC=C(c2ccc3c(c2OCC2CC2)CCCC3)CC1)c1ccc(-c2ccc(C(F)(F)F)cc2)cc1,60% (active),25% (inactive),-10% (inactive),93% (active),inactive,inactive,inactive,inactive
O=C(Nc1ccc(-c2cccc(-c3nc4ccc(F)cc4[nH]3)c2)cc1)c1cnn2cccnc12,25% (inactive),10% (inactive),-1% (inactive),98% (active),inactive,inactive,inactive,inactive
N#Cc1ccc2c(c1)CCN(CCC1CCC(NC(=O)c3cc4ccccc4[nH]3)CC1)CC2 (stereo unspecified),25% (inactive),17% (inactive),-1% (inactive),89% (active),inactive,inactive,inactive,inactive
COc1ccc2nc3cc(Cl)ccc3c(NCCc3ccccc3)c2c1,82% (active),-1% (inactive),8% (inactive),94% (active),inactive,inactive,inactive,inactive
CCCC(=O)c1cnc2c(Oc3cc(Cl)ncn3)cccc2c1Nc1ccccc1C,85% (active),6% (inactive),6% (inactive),99% (active),inactive,inactive,inactive,inactive
N[C@@H](Cc1cc(I)c(Oc2ccc(O)c(Cl)c2)c(I)c1)C(=O)O,-3% (inactive),-4% (inactive),-2% (inactive),96% (active),inactive,inactive,inactive,inactive
CC(C)c1sc(N2CCN(C)CC2)nc1C(=O)NCCc1ccc(Br)cc1,60% (active),-1% (inactive),-1% (inactive),89% (active),inactive,inactive,inactive,inactive
NCc1cccc(-c2ccccc2CNC2CCN(Cc3ccccc3)CC2)c1,4% (inactive),-3% (inactive),-2% (inactive),94% (active),inactive,inactive,inactive,inactive
Cc1ccc(C2CCN(CCCCNC(=O)c3ccc(-c4ccc(C(F)(F)F)cc4)cc3)CC2)c(O)c1,49% (inactive),92% (active),-2% (inactive),100% (active),inactive,inactive,inactive,inactive
O=C(c1ccc(Cl)cc1)N1CCCC(C(=O)N(Cc2nnc(-c3ccccc3Cl)o2)C2CC2)C1 (stereo unspecified),96% (active),10% (inactive),0% (inactive),95% (active),inactive,inactive,inactive,inactive
O=C(Nc1ccnc(N2CCCN(Cc3cccc(O)c3)CC2)c1)c1ccc(F)cc1,3% (inactive),12% (inactive),4% (inactive),90% (active),inactive,inactive,inactive,inactive
Cc1cccc2[nH]c(-c3cccc(-c4cccc(NC(=O)CNC(=O)c5ccc(O)cc5)c4)c3)nc12,49% (inactive),9% (inactive),-1% (inactive),94% (active),inactive,inactive,inactive,inactive
C[C@@H](Oc1cc(-n2cnc3cc(SCCN4CCN(C)CC4)ccc32)sc1C(N)=O)c1ccccc1Cl,65% (active),46% (inactive),-1% (inactive),90% (active),inactive,inactive,inactive,inactive
N#Cc1cncc(-c2nc3c(N4CCC(Cc5ccccc5)CC4)cccc3n2C2CCNC2)c1 (stereo unspecified),7% (inactive),5% (inactive),-1% (inactive),88% (active),inactive,inactive,inactive,inactive
COc1ccccc1Cc1nc2ccccc2nc1SCC(=O)Nc1cccc(C(F)(F)F)c1,91% (active),8% (inactive),0% (inactive),97% (active),inactive,inactive,inactive,inactive
